# Where a chain is given by its changes, count along the chain named.
# Legend:
# Test in all cases: PBM; 200 nM protein, PBS
# Conditions in all cases: dsDNA, one strand shown
# HOXB4 [1] = target: HOXB4 (Homo sapiens, UniProt P17483 148-234)
# HOXC10 [2] = target: HOXC10 (Homo sapiens, UniProt Q9NYD6 254-340)
# HOXB4 [3] = target: HOXB4 (Homo sapiens, UniProt P17483 148-234, V174I)
# NKX2-6 [4] = target: T1, NKX2-6 (Homo sapiens, UniProt A6NCS4 118-204, R150C)
# T1 sequence: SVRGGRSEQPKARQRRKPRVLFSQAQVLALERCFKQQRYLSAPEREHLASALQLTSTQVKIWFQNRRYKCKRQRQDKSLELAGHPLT
# HOXC10 [5] = target: HOXC10 (Homo sapiens, UniProt Q9NYD6 254-340, K271E)
# HOXB6 [6] = target: HOXB6 (Homo sapiens, UniProt P17509 132-218, K202E)
# ALX1 [7] = target: ALX1 (Homo sapiens, UniProt Q15699 118-204, L144V)
# ALX1 [8] = target: ALX1 (Homo sapiens, UniProt Q15699 118-204, L144R)
# ALX1 [9] = target: ALX1 (Homo sapiens, UniProt Q15699 118-204)
# HOXB6 [10] = target: HOXB6 (Homo sapiens, UniProt P17509 132-218)
# ALX4 [11] = target: ALX4 (Homo sapiens, UniProt Q9H161 200-286)
# ALX4 [12] = target: ALX4 (Homo sapiens, UniProt Q9H161 200-286, Q225E)
# VAX1 [13] = target: VAX1 (Homo sapiens, UniProt Q5SQQ9 86-172)
# VAX1 [14] = target: VAX1 (Homo sapiens, UniProt Q5SQQ9 86-172, T142I)
# VAX1 [15] = target: VAX1 (Homo sapiens, UniProt Q5SQQ9 86-172, K157R)
# PRRX1 [16] = target: PRRX1 (Homo sapiens, UniProt P54821 80-166, F113S)
# NKX2-6 [17] = target: T2, NKX2-6 (Homo sapiens, UniProt A6NCS4 118-204)
# T2 sequence: T1 sequence with C33R
# NKX2-6 [18] = target: T3, NKX2-6 (Homo sapiens, UniProt A6NCS4 118-204, F151L)
# T3 sequence: T1 sequence with C33R, F34L
# PRRX1 [19] = target: PRRX1 (Homo sapiens, UniProt P54821 80-166)
# ALX3 [20] = target: ALX3 (Homo sapiens, UniProt O95076 139-225, N203Q)
# ALX3 [21] = target: ALX3 (Homo sapiens, UniProt O95076 139-225)
# ALX3 [22] = target: ALX3 (Homo sapiens, UniProt O95076 139-225, L168Q)
# ALX3 [23] = target: ALX3 (Homo sapiens, UniProt O95076 139-225, L168V)
# ALX3 [24] = target: ALX3 (Homo sapiens, UniProt O95076 139-225, N203S)
# Chain of ALX3 (Homo sapiens, UniProt O95076 139-225, N203S) (O95076 139-225 N203S): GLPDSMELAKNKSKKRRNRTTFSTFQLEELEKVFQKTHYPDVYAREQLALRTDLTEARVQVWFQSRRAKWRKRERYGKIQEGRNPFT
# Chain of HOXB4 (Homo sapiens, UniProt P17483 148-234, V174I) (P17483 148-234 V174I): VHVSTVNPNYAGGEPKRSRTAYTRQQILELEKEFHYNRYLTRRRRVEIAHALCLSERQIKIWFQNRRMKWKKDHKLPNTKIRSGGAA
# Chain of HOXB4 (Homo sapiens, UniProt P17483 148-234) (P17483 148-234): as the sequence (P17483 148-234 V174I) above, with I27V counted along it
# Chain of PRRX1 (Homo sapiens, UniProt P54821 80-166) (P54821 80-166): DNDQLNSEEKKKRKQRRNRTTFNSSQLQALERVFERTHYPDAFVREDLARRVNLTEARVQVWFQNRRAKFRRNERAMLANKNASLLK
# Chain of PRRX1 (Homo sapiens, UniProt P54821 80-166, F113S) (P54821 80-166 F113S): as the sequence (P54821 80-166) above, with F34S counted along it
# Chain of ALX3 (Homo sapiens, UniProt O95076 139-225, N203Q) (O95076 139-225 N203Q): as the sequence (O95076 139-225 N203S) above, with S65Q counted along it
# Chain of VAX1 (Homo sapiens, UniProt Q5SQQ9 86-172, T142I) (Q5SQQ9 86-172 T142I): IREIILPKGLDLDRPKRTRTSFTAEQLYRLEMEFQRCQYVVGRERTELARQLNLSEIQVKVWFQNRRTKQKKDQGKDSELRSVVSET
# Chain of ALX3 (Homo sapiens, UniProt O95076 139-225, L168V) (O95076 139-225 L168V): as the sequence (O95076 139-225 N203S) above, with L30V, S65N counted along it
# Chain of ALX1 (Homo sapiens, UniProt Q15699 118-204, L144R) (Q15699 118-204 L144R): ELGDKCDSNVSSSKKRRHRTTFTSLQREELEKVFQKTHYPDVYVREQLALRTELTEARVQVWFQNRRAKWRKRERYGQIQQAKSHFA
# Chain of HOXC10 (Homo sapiens, UniProt Q9NYD6 254-340, K271E) (Q9NYD6 254-340 K271E): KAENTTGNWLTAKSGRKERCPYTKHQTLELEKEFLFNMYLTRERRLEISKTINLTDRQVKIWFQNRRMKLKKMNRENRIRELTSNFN
# Chain of VAX1 (Homo sapiens, UniProt Q5SQQ9 86-172, K157R) (Q5SQQ9 86-172 K157R): as the sequence (Q5SQQ9 86-172 T142I) above, with I57T, K72R counted along it
# Chain of ALX3 (Homo sapiens, UniProt O95076 139-225, L168Q) (O95076 139-225 L168Q): as the sequence (O95076 139-225 N203S) above, with L30Q, S65N counted along it
# Chain of HOXB6 (Homo sapiens, UniProt P17509 132-218, K202E) (P17509 132-218 K202E): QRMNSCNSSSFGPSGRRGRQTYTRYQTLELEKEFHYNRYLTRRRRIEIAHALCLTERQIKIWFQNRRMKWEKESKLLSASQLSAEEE
# Chain of HOXC10 (Homo sapiens, UniProt Q9NYD6 254-340) (Q9NYD6 254-340): as the sequence (Q9NYD6 254-340 K271E) above, with E18K counted along it
# Chain of ALX1 (Homo sapiens, UniProt Q15699 118-204, L144V) (Q15699 118-204 L144V): as the sequence (Q15699 118-204 L144R) above, with R27V counted along it
# Chain of ALX3 (Homo sapiens, UniProt O95076 139-225) (O95076 139-225): as the sequence (O95076 139-225 N203S) above, with S65N counted along it
# Chain of ALX4 (Homo sapiens, UniProt Q9H161 200-286, Q225E) (Q9H161 200-286 Q225E): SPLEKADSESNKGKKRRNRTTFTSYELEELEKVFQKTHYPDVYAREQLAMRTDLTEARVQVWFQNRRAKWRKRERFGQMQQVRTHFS
# Chain of ALX1 (Homo sapiens, UniProt Q15699 118-204) (Q15699 118-204): as the sequence (Q15699 118-204 L144R) above, with R27L counted along it
# Chain of HOXB6 (Homo sapiens, UniProt P17509 132-218) (P17509 132-218): as the sequence (P17509 132-218 K202E) above, with E71K counted along it
# Chain of VAX1 (Homo sapiens, UniProt Q5SQQ9 86-172) (Q5SQQ9 86-172): as the sequence (Q5SQQ9 86-172 T142I) above, with I57T counted along it
# Chain of ALX4 (Homo sapiens, UniProt Q9H161 200-286) (Q9H161 200-286): as the sequence (Q9H161 200-286 Q225E) above, with E26Q counted along it
sequence,measurement,setting,value
CGGGACCA,binding signal,HOXB4 [1],"7.51 upbm affinity estimate (log intensity, higher = more binding, comparable within an allelic series)"
same,binding signal,HOXC10 [2],"10.1 upbm affinity estimate (log intensity, higher = more binding, comparable within an allelic series)"
same,binding signal,HOXB4 [3],"7.58 upbm affinity estimate (log intensity, higher = more binding, comparable within an allelic series)"
same,binding signal,NKX2-6 [4],"9.71 upbm affinity estimate (log intensity, higher = more binding, comparable within an allelic series)"
same,binding signal,HOXC10 [5],"10.1 upbm affinity estimate (log intensity, higher = more binding, comparable within an allelic series)"
AGGCGCGC,binding signal,HOXB4 [1],"7.53 upbm affinity estimate (log intensity, higher = more binding, comparable within an allelic series)"
same,binding signal,HOXB6 [6],"9.19 upbm affinity estimate (log intensity, higher = more binding, comparable within an allelic series)"
same,binding signal,HOXB4 [3],"7.6 upbm affinity estimate (log intensity, higher = more binding, comparable within an allelic series)"
same,binding signal,ALX1 [7],"6.59 upbm affinity estimate (log intensity, higher = more binding, comparable within an allelic series)"
same,binding signal,ALX1 [8],"6.72 upbm affinity estimate (log intensity, higher = more binding, comparable within an allelic series)"
same,binding signal,ALX1 [9],"6.44 upbm affinity estimate (log intensity, higher = more binding, comparable within an allelic series)"
same,binding signal,HOXB6 [10],"8.96 upbm affinity estimate (log intensity, higher = more binding, comparable within an allelic series)"
CCACAGGC,binding signal,HOXB4 [1],"7.72 upbm affinity estimate (log intensity, higher = more binding, comparable within an allelic series)"
same,binding signal,HOXB4 [3],"7.85 upbm affinity estimate (log intensity, higher = more binding, comparable within an allelic series)"
CTGGAGCC,binding signal,HOXB4 [1],"7.25 upbm affinity estimate (log intensity, higher = more binding, comparable within an allelic series)"
same,binding signal,ALX4 [11],"7.69 upbm affinity estimate (log intensity, higher = more binding, comparable within an allelic series)"
same,binding signal,ALX4 [12],"8.02 upbm affinity estimate (log intensity, higher = more binding, comparable within an allelic series)"
same,binding signal,HOXB4 [3],"7.29 upbm affinity estimate (log intensity, higher = more binding, comparable within an allelic series)"
same,binding signal,VAX1 [13],"6.85 upbm affinity estimate (log intensity, higher = more binding, comparable within an allelic series)"
same,binding signal,VAX1 [14],"6.94 upbm affinity estimate (log intensity, higher = more binding, comparable within an allelic series)"
same,binding signal,VAX1 [15],"6.67 upbm affinity estimate (log intensity, higher = more binding, comparable within an allelic series)"
ATATGATG,binding signal,HOXB4 [1],"10 upbm affinity estimate (log intensity, higher = more binding, comparable within an allelic series)"
same,binding signal,HOXB4 [3],"10.1 upbm affinity estimate (log intensity, higher = more binding, comparable within an allelic series)"
AGCCCCCA,binding signal,HOXB4 [1],"7.49 upbm affinity estimate (log intensity, higher = more binding, comparable within an allelic series)"
same,binding signal,HOXB4 [3],"7.6 upbm affinity estimate (log intensity, higher = more binding, comparable within an allelic series)"
CAGGCACG,binding signal,HOXB4 [1],"7.26 upbm affinity estimate (log intensity, higher = more binding, comparable within an allelic series)"
same,binding signal,PRRX1 [16],"9.38 upbm affinity estimate (log intensity, higher = more binding, comparable within an allelic series)"
same,binding signal,HOXB4 [3],"7.43 upbm affinity estimate (log intensity, higher = more binding, comparable within an allelic series)"
same,binding signal,NKX2-6 [17],"9.31 upbm affinity estimate (log intensity, higher = more binding, comparable within an allelic series)"
same,binding signal,NKX2-6 [18],"9.26 upbm affinity estimate (log intensity, higher = more binding, comparable within an allelic series)"
same,binding signal,PRRX1 [19],"9.24 upbm affinity estimate (log intensity, higher = more binding, comparable within an allelic series)"
AAACGAGT,binding signal,HOXB4 [1],"9.6 upbm affinity estimate (log intensity, higher = more binding, comparable within an allelic series)"
same,binding signal,HOXB4 [3],"9.41 upbm affinity estimate (log intensity, higher = more binding, comparable within an allelic series)"
CCCGAGGA,binding signal,HOXB4 [1],"7.28 upbm affinity estimate (log intensity, higher = more binding, comparable within an allelic series)"
same,binding signal,HOXB4 [3],"7.6 upbm affinity estimate (log intensity, higher = more binding, comparable within an allelic series)"
CCCCCGTA,binding signal,HOXB4 [1],"7.91 upbm affinity estimate (log intensity, higher = more binding, comparable within an allelic series)"
same,binding signal,PRRX1 [16],"9 upbm affinity estimate (log intensity, higher = more binding, comparable within an allelic series)"
same,binding signal,HOXB4 [3],"7.84 upbm affinity estimate (log intensity, higher = more binding, comparable within an allelic series)"
same,binding signal,ALX3 [20],"7.68 upbm affinity estimate (log intensity, higher = more binding, comparable within an allelic series)"
same,binding signal,ALX3 [21],"7.71 upbm affinity estimate (log intensity, higher = more binding, comparable within an allelic series)"
same,binding signal,ALX3 [22],"7.65 upbm affinity estimate (log intensity, higher = more binding, comparable within an allelic series)"
same,binding signal,ALX3 [23],"7.65 upbm affinity estimate (log intensity, higher = more binding, comparable within an allelic series)"
same,binding signal,ALX3 [24],"7.65 upbm affinity estimate (log intensity, higher = more binding, comparable within an allelic series)"
same,binding signal,PRRX1 [19],"9.39 upbm affinity estimate (log intensity, higher = more binding, comparable within an allelic series)"
AAAATTAC,binding signal,HOXB4 [1],"11.3 upbm affinity estimate (log intensity, higher = more binding, comparable within an allelic series)"
same,binding signal,HOXB4 [3],"11.7 upbm affinity estimate (log intensity, higher = more binding, comparable within an allelic series)"

# Source: publication PMC11006913
